USP30 inh – inhibitors of human USP30 deubiquitinase; inhibition, % at 25 µM; 47,000 tested, 5.3% active; purified USP30, Ub-rhodamine cleavage fluorescence; Q70CQ3
USP17 inh – blocks human USP17 ubiquitin-rhodamine cleavage; A8MUK1; 47,000 tested, 6.5% active; inhibition, % at 50 µM; purified USP17, Ub-rhodamine cleavage fluorescence, 3 h
USP28 inh – inhibitors of human USP28 deubiquitinase. Q96RU2. purified USP28, Ub-rhodamine cleavage fluorescence, 30 min. inhibition, % at 25 µM. 47,000 tested, 3% active. AID 1645857
OTUD3 inh – blocks human OTUD3 ubiquitin-rhodamine cleavage. 47,000 tested, 0.7% active. inhibition, % at 25 µM. AID 1645858. purified OTUD3, Ub-rhodamine fluorescence, 2 h
* = called active by the depositor. This is a sample that favours compounds with a hit; in the whole collection about 11% have one here. No stated cut-off is given here; in the data, active means inhibition above about 30%; inactive means the rest.

For O=C(C1CCCC1)N1CCC(c2nc3c(nnn3Cc3ccccc3Cl)c(=O)[nH]2)CC1 the results were USP30 inh 39*, USP17 inh 15, USP28 inh 19 and OTUD3 inh 9.
Screening CCn1c(CCc2ccc(NC(=O)c3ccccn3)cc2)nc2ccccc21 returned USP17 inh -1 and OTUD3 inh 3.
`COc1ccc(C(=O)Nc2sc3c(c2C(=O)NCc2cccnc2)CCCC3)cc1` gave USP30 inh 14, USP17 inh 66*, USP28 inh 26 and OTUD3 inh 40*.
COc1cc(C(=O)Nc2ccc3nccnc3c2)cc(OC)c1OC was read as USP30 inh -33, USP17 inh 18, USP28 inh 34* and OTUD3 inh 2.
Screening COCCCNC(=O)c1nn(C)c2c1COc1ccccc1-2 returned USP30 inh 3, USP17 inh -19, USP28 inh -20 and OTUD3 inh -13.
Cc1ccccc1C(=O)N1CCC2(CC1)OCCN2S(=O)(=O)c1ccccc1 was read as USP30 inh -13, USP17 inh 0, USP28 inh -7 and OTUD3 inh -3.
For O=C(CN1CN(c2ccccc2)c2ncccc2S1(=O)=O)Nc1ccccc1 the results were USP30 inh -30, USP17 inh -37, USP28 inh -15 and OTUD3 inh -8.
Screening COc1ccc(-c2cc(-c3nnc(CSc4nnc(C)n4-c4ccccc4)o3)c3ccccc3n2)cc1OC returned USP30 inh -7, USP17 inh 36*, USP28 inh -1 and OTUD3 inh 0.
Screening Cc1oncc1C(=O)N1CC[C@H]2CO[C@H](CN3CCOCC3)[C@H]2C1 returned USP30 inh 30*, USP17 inh 6, USP28 inh 17 and OTUD3 inh 19.
`Cc1cccc(CCNC(=O)c2ccc(CNS(=O)(=O)c3ccc(F)cc3)cc2)c1` gave USP30 inh 34*, USP17 inh -6, USP28 inh 2 and OTUD3 inh -1.
For Cc1nn(CC(=O)c2ccc3c(c2)NC(=O)CO3)c(C)c1[N+](=O)[O-] the results were USP30 inh -7, USP17 inh 15, USP28 inh 32* and OTUD3 inh -12.
O=C(COC(=O)c1ccccc1NC(=O)c1ccc(Oc2ccccc2)cc1)c1ccc2c(c1)OCO2 was read as USP30 inh -3, USP17 inh -3, USP28 inh -3 and OTUD3 inh -2.
COc1ccc(-c2nc3sc4c(c3c(=O)[nH]2)CCCCCC4)c(OC)c1 was read as USP30 inh 34*, USP17 inh 31*, USP28 inh 7 and OTUD3 inh 6.
`COc1ccc(OC)c(NC(=O)c2cc3c(OC)cccc3[nH]2)c1` gave USP30 inh -45, USP17 inh 7, USP28 inh 0 and OTUD3 inh -3.
`COc1ccc(Oc2nc(F)c(Cl)c3c2N(CC2CCCO2)CCS3(=O)=O)cc1` (centres undefined) gave USP30 inh -51, USP17 inh 33*, USP28 inh 17 and OTUD3 inh 6.
Screening COc1cc(CO)cc2c1C(=O)c1c(O)cc(O)cc1C2=O returned USP30 inh 29, USP17 inh 8, USP28 inh 6 and OTUD3 inh 0.
For CC(=O)c1cc2c(=O)c3c(C(=O)O)c(O)c(O)cc3oc2c(C(C)=O)c1-c1coc2cc(O)c(O)c(C(=O)O)c2c1=O the results were USP30 inh -87, USP17 inh 46*, USP28 inh 40* and OTUD3 inh 60*.
Cc1nn(-c2ccccc2)cc1-c1noc(C(=O)NCc2ccc(F)cc2)n1 was read as USP30 inh 25, USP17 inh 6, USP28 inh 14 and OTUD3 inh 6.
`O=C(NCc1ccc2c(c1)OCO2)c1cccc(-c2cnc(N3CCCC3)nc2)c1` gave USP30 inh 43*, USP17 inh 30*, USP28 inh 14 and OTUD3 inh 14.
For COc1ccc(CCNC(=O)c2c(N)n(-c3cccc(Cl)c3)c3nc4ccccc4nc23)cc1 the results were USP30 inh -102, USP17 inh 65*, USP28 inh -22 and OTUD3 inh -29.
CC(NCC(=O)Nc1cc(S(=O)(=O)N2CCCCCC2)ccc1Cl)c1ccccc1 (centres undefined) was read as USP30 inh 43*, USP17 inh 18, USP28 inh 17 and OTUD3 inh 28.
For Cc1ccc(NC(=O)COc2ccccc2C#N)cc1 the results were USP30 inh 7, USP17 inh 16, USP28 inh -1 and OTUD3 inh 1.
Screening O=C(CCCc1nnc2c(=O)n(-c3cccc(F)c3)ccn12)NCc1ccc(Cl)cc1 returned USP30 inh -38, USP17 inh 35*, USP28 inh -10 and OTUD3 inh -7.
COc1ccc(CCNC(=O)C(=O)c2c(C)n(C)c3ccccc23)cc1OC was read as USP30 inh 0, USP17 inh 48*, USP28 inh 5 and OTUD3 inh 3.
COC(=O)c1c(C)[nH]c(C(=O)C(C)OC(=O)c2cc(=O)[nH]c3ccc(S(=O)(=O)Nc4cccc(C)c4)cc23)c1C (centres undefined) was read as USP30 inh -134, USP17 inh -15, USP28 inh 0 and OTUD3 inh -15.
COc1cccc(C(=O)Nc2cccn3nc(C)nc23)c1 was read as USP30 inh 23, USP17 inh 7, USP28 inh 3 and OTUD3 inh 6.
`COC(=O)c1ccc(N2CCN(C(=O)c3ccccc3)CC2)c(NC(=O)COc2ccccc2Cl)c1` gave USP30 inh 33*, USP17 inh 39*, USP28 inh 9 and OTUD3 inh 9.
Screening COc1cccc(CC(NC(C)=O)C(=O)NC2CCN(c3nc(OC)nc(OC)n3)CC2)c1 (centres undefined) returned USP30 inh -32, USP17 inh -11, USP28 inh -17 and OTUD3 inh -10.
`O=C1COc2ccc(Br)cc2CN1Cc1ccccc1F` gave USP30 inh 27, USP17 inh 20, USP28 inh 40* and OTUD3 inh 19.
Screening C=C1CC[C@H]2[C@@](C)(COC(C)=O)CCC[C@]2(C)[C@H]1CC/C(C)=C/COC(C)=O returned USP30 inh 25, USP17 inh 20, USP28 inh 7 and OTUD3 inh 19.
`Cc1ccc(Nc2nc3c(S(=O)(=O)c4ccccc4)nnn3c3ccccc23)c(C)c1` gave USP30 inh 29, USP17 inh 24, USP28 inh -3 and OTUD3 inh -18.
`COc1ccc2c(c1)CC(C(=O)Nc1c(C)cccc1C)CO2` (centres undefined) gave USP30 inh 0, USP17 inh 0, USP28 inh -6 and OTUD3 inh -6.
`COc1ccc(C(=O)Cn2nc(-c3ccco3)c(-c3cc(C)no3)cc2=O)cc1` gave USP30 inh -5, USP17 inh 47*, USP28 inh 25 and OTUD3 inh 2.
`COc1ccc(S(=O)(=O)N2CCN(c3ccnc4cc(Cl)ccc34)CC2)cc1` gave USP30 inh 33*, USP17 inh 1, USP28 inh 0 and OTUD3 inh 0.

Screens: PubChem, Buhrlage Lab, Dana-Farber Cancer Institute and Novartis Institutes for BioMedical Research (Cambridge, Mass)
